A selection: hits, their analogues and other compounds. The true share with any hit is near 3.6%.
Pf apPOL inh: Pf-apPOL DNA polymerase inhibition | inhibition, % at 10 µM | Recombinant Pf-apPOL, molecular beacon fluorescence, 1.5 h | AID 1794808 | actives 0.25% (n = 210,000)
mHTT-CaM PPI inh: inhibitors of human mutant huntingtin-calmodulin interaction. P42858. AlphaScreen His-mHTT/GST-CaM binding, luminescence. inhibition, % at 15 µM. actives 3.6% (n = 190,000);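 note: 0% = both proteins with DMSO and 100% = one protein alone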
Target sequence (P42858 whole entry, looked up, stated change not applied): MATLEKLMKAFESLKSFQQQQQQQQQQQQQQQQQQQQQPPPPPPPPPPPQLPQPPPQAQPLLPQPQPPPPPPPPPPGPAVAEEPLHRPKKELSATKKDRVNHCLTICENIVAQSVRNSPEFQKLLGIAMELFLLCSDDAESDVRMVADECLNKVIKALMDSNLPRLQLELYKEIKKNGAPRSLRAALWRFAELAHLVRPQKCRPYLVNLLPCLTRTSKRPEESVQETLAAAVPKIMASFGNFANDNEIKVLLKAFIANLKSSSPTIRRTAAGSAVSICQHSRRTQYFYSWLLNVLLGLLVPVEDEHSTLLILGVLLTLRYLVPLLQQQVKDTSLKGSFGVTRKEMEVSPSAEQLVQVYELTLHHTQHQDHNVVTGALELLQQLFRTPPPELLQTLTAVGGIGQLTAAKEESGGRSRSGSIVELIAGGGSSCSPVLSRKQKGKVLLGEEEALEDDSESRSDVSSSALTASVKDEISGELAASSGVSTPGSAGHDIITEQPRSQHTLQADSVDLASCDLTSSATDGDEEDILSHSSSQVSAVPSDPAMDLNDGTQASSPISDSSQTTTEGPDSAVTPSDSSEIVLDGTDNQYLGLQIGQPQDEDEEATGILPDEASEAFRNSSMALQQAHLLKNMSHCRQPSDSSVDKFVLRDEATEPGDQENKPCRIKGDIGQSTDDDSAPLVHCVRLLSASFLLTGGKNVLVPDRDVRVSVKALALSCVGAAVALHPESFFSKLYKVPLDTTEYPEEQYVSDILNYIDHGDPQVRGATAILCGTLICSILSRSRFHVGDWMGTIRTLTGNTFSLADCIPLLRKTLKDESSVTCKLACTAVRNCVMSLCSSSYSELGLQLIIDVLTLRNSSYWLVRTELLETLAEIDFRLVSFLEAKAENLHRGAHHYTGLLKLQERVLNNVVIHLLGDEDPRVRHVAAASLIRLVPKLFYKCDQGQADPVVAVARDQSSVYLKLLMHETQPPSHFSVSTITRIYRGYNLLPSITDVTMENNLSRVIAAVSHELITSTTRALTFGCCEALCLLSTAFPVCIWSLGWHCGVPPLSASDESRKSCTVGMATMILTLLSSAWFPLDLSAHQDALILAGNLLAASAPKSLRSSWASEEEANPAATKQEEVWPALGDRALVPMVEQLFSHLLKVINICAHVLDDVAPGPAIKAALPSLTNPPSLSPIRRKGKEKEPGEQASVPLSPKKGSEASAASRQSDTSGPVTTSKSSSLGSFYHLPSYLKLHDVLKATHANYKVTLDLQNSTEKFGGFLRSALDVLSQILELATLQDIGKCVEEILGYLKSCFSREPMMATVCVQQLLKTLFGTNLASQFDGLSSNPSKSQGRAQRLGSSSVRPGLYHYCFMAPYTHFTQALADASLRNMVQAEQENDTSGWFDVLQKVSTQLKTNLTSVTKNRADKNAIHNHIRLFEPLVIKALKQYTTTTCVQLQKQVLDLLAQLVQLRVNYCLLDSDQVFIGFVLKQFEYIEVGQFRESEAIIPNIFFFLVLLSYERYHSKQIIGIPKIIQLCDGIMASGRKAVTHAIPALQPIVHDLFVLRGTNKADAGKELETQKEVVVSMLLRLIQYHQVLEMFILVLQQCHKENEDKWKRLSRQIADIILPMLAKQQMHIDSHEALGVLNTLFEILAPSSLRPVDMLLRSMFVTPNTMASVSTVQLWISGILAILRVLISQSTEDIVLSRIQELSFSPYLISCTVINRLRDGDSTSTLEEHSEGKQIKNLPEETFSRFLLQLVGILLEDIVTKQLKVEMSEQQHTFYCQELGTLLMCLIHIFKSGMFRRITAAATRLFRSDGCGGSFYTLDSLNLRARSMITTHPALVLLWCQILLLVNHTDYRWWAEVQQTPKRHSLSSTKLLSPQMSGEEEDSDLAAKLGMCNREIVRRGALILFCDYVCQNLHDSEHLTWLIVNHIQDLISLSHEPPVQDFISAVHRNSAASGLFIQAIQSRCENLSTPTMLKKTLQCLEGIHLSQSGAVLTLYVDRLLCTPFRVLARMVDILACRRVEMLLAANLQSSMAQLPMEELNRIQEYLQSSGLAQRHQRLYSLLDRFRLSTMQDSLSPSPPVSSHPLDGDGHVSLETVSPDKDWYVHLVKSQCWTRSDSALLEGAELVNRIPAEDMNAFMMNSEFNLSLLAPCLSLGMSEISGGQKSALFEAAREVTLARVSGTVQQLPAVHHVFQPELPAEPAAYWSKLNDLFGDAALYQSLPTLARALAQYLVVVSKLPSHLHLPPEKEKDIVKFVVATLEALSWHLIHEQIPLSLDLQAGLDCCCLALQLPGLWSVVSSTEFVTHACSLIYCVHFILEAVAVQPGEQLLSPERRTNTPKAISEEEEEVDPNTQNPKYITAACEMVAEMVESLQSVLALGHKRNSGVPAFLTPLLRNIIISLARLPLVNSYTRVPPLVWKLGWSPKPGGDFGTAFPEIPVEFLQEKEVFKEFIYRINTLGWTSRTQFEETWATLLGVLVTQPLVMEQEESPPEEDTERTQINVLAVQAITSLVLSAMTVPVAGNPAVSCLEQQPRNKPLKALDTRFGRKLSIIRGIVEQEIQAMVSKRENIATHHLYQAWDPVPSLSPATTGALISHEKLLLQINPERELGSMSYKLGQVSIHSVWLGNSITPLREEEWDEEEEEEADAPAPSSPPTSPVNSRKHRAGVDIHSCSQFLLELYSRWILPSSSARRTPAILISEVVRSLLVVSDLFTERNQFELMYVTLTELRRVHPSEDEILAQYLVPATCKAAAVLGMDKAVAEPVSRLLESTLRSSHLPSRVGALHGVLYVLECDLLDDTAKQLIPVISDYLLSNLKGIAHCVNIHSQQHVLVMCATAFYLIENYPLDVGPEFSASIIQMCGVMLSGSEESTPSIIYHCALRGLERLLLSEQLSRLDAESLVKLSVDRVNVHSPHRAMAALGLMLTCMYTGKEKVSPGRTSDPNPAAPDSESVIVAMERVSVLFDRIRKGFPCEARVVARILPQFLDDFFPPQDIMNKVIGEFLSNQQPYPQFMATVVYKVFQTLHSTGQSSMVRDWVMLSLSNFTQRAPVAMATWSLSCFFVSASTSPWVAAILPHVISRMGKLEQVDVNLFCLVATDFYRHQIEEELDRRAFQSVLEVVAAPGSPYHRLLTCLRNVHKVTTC
Numbers without * were called inactive; . = no result shown. Cut-off read from the data, not from the text of the source: active = inhibition above about 50%; inactive = the rest.

SMILES | Pf apPOL inh | mHTT-CaM PPI inh
CCOC(=O)Cc1ccc(NC(=O)N2CCCC2c2cc(C)no2)cc1 (stereo not drawn) | -2 | -5
C=CCOC(=O)COc1ccc2oc(=O)c(-c3ccc(OC)c(OC)c3)c(C)c2c1 | -14 | 1
O=C(Nc1c2c(nn1-c1ccc(F)cc1)CS(=O)C2)c1c(F)cccc1Cl (stereo not drawn) | -2 | 1
O=C(c1ccc(OCC2CCCN(C(=O)C3CCCC3)C2)cc1)N1CCCCC1 (stereo not drawn) | 96* | 4
O=C(Nc1ccccn1)c1c(O)c2cccc3c2n(c1=O)CCC3 | 0 | 8
CC(=O)Nc1ccc2cccc(O)c2n1 | -4 | 100*
COc1cccc(NC(=O)c2ccc(-c3cccc(C)c3)nc2)c1 | 1 | -11
CCC(C)NC(=O)C1=CSCCO1 (stereo not drawn) | 1 | 0
CCCC(=O)NC(c1cccs1)c1ccc2cccnc2c1O (stereo not drawn) | -1 | 100*
CCOC(=O)/C(C#N)=C\Nc1cnc(C)o1 | . | -3
CCOc1ccc(CCn2c(C)nc3ccccc3c2=O)cc1OCC | -2 | 0
CCCC[C@H]1[C@@H]2C[C@H]([C@H]3CCCCN31)[C@H](OC(=O)Nc1ccc(C(F)(F)F)cc1)C2 | -8 | -15
CSc1ccc(/C=C2\C(=O)Nc3ccc(Br)cc32)cc1 | 3 | 39
COc1ccc(N=Cc2cc(Br)cc(Cl)c2O)cc1 | -11 | 3
CNc1nccc(N2CCC(CC(=O)NCc3ccc(OC)c(OC)c3)CC2)n1 | -2 | 17
CCOC(=O)C(=O)N1CCN(c2ncnc3c2nnn3C)CC1 | -3 | -14
Brc1cccc(CN2CCC(N3CCCCC3)CC2)c1 | 3 | 10
COc1ccc(C(=O)Nc2nc3c(s2)CCCC3)c(OC)c1OC | -4 | -3
NC(N)=Nc1nc(-c2ccccc2)c(-c2ccccc2)s1 | 0 | 100*
COc1cc(/C=C/c2nc3ccccc3c(=O)n2-c2ccccc2[N+](=O)[O-])ccc1O | 5 | 50*
O=C1CCN(Cc2ccc(O)cc2)CCN1[C@H](CO)Cc1ccccc1 | -1 | -4
CC(=O)N1N=C(c2c(-c3ccccc3)c3cc(Br)ccc3[nH]c2=O)CC1c1ccco1 (stereo not drawn) | 0 | 95*
CC(=O)N1/C(=C/c2ccc(N(C)C)cc2)C(=O)c2ccccc21 | -1 | 84*
Nc1ccnc(=O)[nH]1 | 105* | .
OC(C#CC1(O)CCCCC1)c1cccs1 (stereo not drawn) | 1 | -5
SMILES | Pf apPOL inh | mHTT-CaM PPI inh
Nc1ncnc(Sc2nc3ccccc3[nH]2)c1[N+](=O)[O-] | 3 | 79*
Cn1nc(-c2nc(-c3ccccc3)no2)c2c1CCN(C(=O)c1ccccc1)C2 | 0 | 52*
COc1cc2c(cc1OC)C(C(=O)N1CCC(C(N)=O)CC1)C(c1cccs1)N(C)C2=O (stereo not drawn) | -1 | -8
CCOc1ccc(Nc2cc(C(=O)N3CCSCC3)nc3ccccc23)cc1 | -18 | 9
COc1ccc(NC(=O)CN2C(=O)C(c3ccccc3)=NC23CCC(C)CC3)cc1OC (stereo not drawn) | -8 | 8
Cc1ccc(Cn2c(CN3CCC(C(=O)NCc4ccco4)CC3)cc3ccccc32)cc1 | 2 | 38
COc1ccc([N+](=O)[O-])cc1C1Oc2ccccc2C2CC(c3cccs3)=NN21 (stereo not drawn) | 0 | 28
COc1ccc(C2=NNC(c3ccc(Br)cc3)C2)c(O)c1 (stereo not drawn) | -7 | 47
O=C(c1ccccc1I)N1CCN(c2cccc(Cl)c2)CC1 | -2 | 77*
Cn1nc(C(=O)NCc2ccccc2)c2c1CCN(C(=O)COc1ccccc1)C2 | -9 | 56*
COc1ccc(CNC(=O)c2cc3c(s2)CN(C(C)C)C3)cc1OC | 2 | 9
O=C(C[n+]1ccc2ccccc2c1)c1cc2ccccc2oc1=O | 1 | 85*
COc1cc(CN2CCN(c3ccc(C(C)=O)cc3)CC2)cc(I)c1O | -2 | 55*
c1ccc(CSc2nnc3ccc(-c4ccccn4)nn23)nc1 | -1 | -7
Cc1ccc(S(=O)(=O)N(CC(=O)Nc2ccccc2F)c2ccccc2C)cc1 | -5 | 82*
Cc1cccc(NC(=O)COc2cc(Cl)ccc2Cl)c1 | -2 | -1
O=C(c1ccc(Br)cc1)N1CCC(n2c(-c3ccco3)nc3cccnc32)C1 (stereo not drawn) | -3 | 84*
CSc1nccc(-c2cccnc2)n1 | -8 | .

Screening data as filed in PubChem.
